Measurements published in PubChem BioAssay (NCI).
Compounds without any hit were thinned out: in the full panel of roughly 83,000, 20% have a hit.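 Percent growth is the endpoint: 0 to 100 indicates growth inhibition (40 means 60% inhibition), 0 means no net growth, and negative values indicate cell death.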 Calls of active or inactive are those of the source. Rule for the calls: active = growth percent below 10; inactive = the rest.

Key:
Test in all cases: NCI-60 one-dose screen, 48 h (100 = growth as untreated, 0 = no growth, -100 = all killed)
Settings in all cases: 10 µM unless noted
DU-145 prostate = system: DU-145 prostate
K-562 leukemia = system: K-562 leukemia
MALME-3M melanoma = system: MALME-3M melanoma
MDA-MB-231 breast = system: MDA-MB-231 breast
RXF 393 renal = system: RXF 393 renal
SF-268 CNS = system: SF-268 CNS
SF-295 CNS = system: SF-295 CNS
SF-539 CNS = system: SF-539 CNS
M14 melanoma = system: M14 melanoma

Measured: growth

N#CC(C#N)=NO
inactive: DU-145 prostate 111% | K-562 leukemia 108% | MALME-3M melanoma 99% | MDA-MB-231 breast 108% | RXF 393 renal 105% | SF-268 CNS 100% | SF-295 CNS 101% | SF-539 CNS 99.8% | M14 melanoma 110%

CC12O[C@H](C[C@@H](OC(=O)CCC(=O)O)[C@H]1O)n1c3ccccc3c3c4c(c5c6ccccc6n2c5c31)C(=O)NC4=O
inactive: DU-145 prostate 41.8% | K-562 leukemia 44.5% | MDA-MB-231 breast 64.3% | SF-268 CNS 46.4% | SF-295 CNS 13.1%
active: MALME-3M melanoma -21.6% | RXF 393 renal -3.02% | SF-539 CNS -8.98% | M14 melanoma -6.7%

Cc1cc(N(CCNc2ccnc3cc(Cl)ccc23)Cc2ccc3c(c2)OCO3)nc(N2CCCC2)n1
active: K-562 leukemia -33.2% | MALME-3M melanoma -72.8% | MDA-MB-231 breast -8.4% | RXF 393 renal -70.7% | SF-295 CNS -65.3% | SF-539 CNS -93.3% | M14 melanoma -78.2%
inactive: DU-145 prostate 29.7% | SF-268 CNS 22.8%

Clc1nc(Cl)c2ncn(C/C=C\Cn3cnc4c(Cl)nc(Cl)nc43)c2n1
active: DU-145 prostate -98.4% | K-562 leukemia -24.8% | MALME-3M melanoma -72.7% | MDA-MB-231 breast -68.5% | SF-268 CNS -2.21% | SF-295 CNS -32.9% | SF-539 CNS -52.9%

CN1CCN(Cc2ccc(NC(=O)c3[nH]ncc3Nc3ncnc4sc5c(c34)CCCC5)cc2)CC1
active: DU-145 prostate -86.7% | K-562 leukemia -60.6% | MALME-3M melanoma -75.4% | MDA-MB-231 breast -57.8% | RXF 393 renal -92.9% | SF-268 CNS -44.3% | SF-295 CNS -87.9% | SF-539 CNS -100% | M14 melanoma -95.2%

COc1cc(-c2cc(-c3ccc(Nc4ccnc5cc(Cl)ccc45)cc3)nc(N3CCOCC3)n2)cc(OC)c1OC
inactive: SF-268 CNS 11.2% | SF-539 CNS 32.9%
active: DU-145 prostate 4.95% | K-562 leukemia 7.37% | MALME-3M melanoma -22.4% | MDA-MB-231 breast -15.4% | RXF 393 renal -8.41% | SF-295 CNS 6.95% | M14 melanoma -22.2%

CCN1CCN(c2nc(C)cc(N(CCNc3ccnc4cc(Cl)ccc34)Cc3ccc4c(c3)OCO4)n2)CC1
active: K-562 leukemia -54.9% | MALME-3M melanoma -82.2% | MDA-MB-231 breast -0.846% | RXF 393 renal -54.6% | SF-295 CNS -62.9% | SF-539 CNS -90.7% | M14 melanoma -80.2%
inactive: DU-145 prostate 40.2% | SF-268 CNS 30.7%

CCOC(=O)C1=C(C)NC(=O)NC1c1cc(=O)oc2ccc(C)cc12 (configuration not stated)
inactive: DU-145 prostate 104% | K-562 leukemia 103% | MALME-3M melanoma 99% | MDA-MB-231 breast 106% | SF-268 CNS 101% | SF-295 CNS 96.9% | SF-539 CNS 102%

Cc1ccc(NC(=O)NC(=O)CSc2nc3ccccc3nc2C)cc1
inactive: DU-145 prostate 85% | K-562 leukemia 44.8% | MALME-3M melanoma 71.1% | MDA-MB-231 breast 73.1% | RXF 393 renal 90.4% | SF-268 CNS 86.5% | SF-295 CNS 43.7% | SF-539 CNS 65.5% | M14 melanoma 74.9%

Clc1ccc2c(NCCNc3nc(N4CCCC4)nc4ccccc34)ccnc2c1
active: DU-145 prostate 5.1% | K-562 leukemia -24.9% | MALME-3M melanoma -69.6% | MDA-MB-231 breast -60.7% | RXF 393 renal -56.9% | SF-295 CNS -73.1% | SF-539 CNS -92.6% | M14 melanoma -71.5%
inactive: SF-268 CNS 16.2%

COC(=O)[C@]12CC[C@@H](C)[C@H](C)[C@@H]1C1=CC[C@@H]3[C@@]4(C)C(C=O)=C[C@@](C)(COS(C)(=O)=O)C4=CC[C@@]3(C)[C@]1(C)CC2
active: DU-145 prostate -92.2% | K-562 leukemia -6.44% | MALME-3M melanoma -77.7% | MDA-MB-231 breast -55.4% | SF-268 CNS -57.1% | SF-295 CNS -60.2% | SF-539 CNS -69.8%

CCN1CCN(c2nc(C)cc(N(CCCNc3ccnc4cc(Cl)ccc34)Cc3ccc4c(c3)OCO4)n2)CC1
inactive: DU-145 prostate 25%
active: K-562 leukemia -10.5% | MALME-3M melanoma -81.9% | MDA-MB-231 breast -32.8% | RXF 393 renal -73.4% | SF-268 CNS -6.06% | SF-295 CNS -76.1% | SF-539 CNS -86.1% | M14 melanoma -87.9%
